PubChem BioAssay AID1671190 (National Center for Advancing Translational Sciences (NCATS), 2021)
The whole screen tested about 580,000 compounds, of which about 6,100 (1.1%) were called active. About 15% were inconclusive and are not listed. The sample holds actives, similar compounds and a random draw of the others, so the mix is not that of the screen. Values without a mark were called inactive. The call rests on the fitted dose curve; in most records, active means well fitted inhibition curve with a large enough effect; inconclusive means small, poorly fitted or top-dose-only effect, or another doubt; inactive means no such curve, though single readings can be large or run the other way.

target: Polyunsaturated fatty acid lipoxygenase ALOX12 (Homo sapiens) (UniProt P18054); test: Primary qHTS assay for inhibitors of human arachidonate 12S-lipoxygenase (ALOX12): Round 2; details: purified 12hLO, xylenol orange hydroperoxide absorbance; series mostly up to 108 µM; activity change, negative = inhibition: at the top concentration
Sequence (P18054 whole entry, looked up): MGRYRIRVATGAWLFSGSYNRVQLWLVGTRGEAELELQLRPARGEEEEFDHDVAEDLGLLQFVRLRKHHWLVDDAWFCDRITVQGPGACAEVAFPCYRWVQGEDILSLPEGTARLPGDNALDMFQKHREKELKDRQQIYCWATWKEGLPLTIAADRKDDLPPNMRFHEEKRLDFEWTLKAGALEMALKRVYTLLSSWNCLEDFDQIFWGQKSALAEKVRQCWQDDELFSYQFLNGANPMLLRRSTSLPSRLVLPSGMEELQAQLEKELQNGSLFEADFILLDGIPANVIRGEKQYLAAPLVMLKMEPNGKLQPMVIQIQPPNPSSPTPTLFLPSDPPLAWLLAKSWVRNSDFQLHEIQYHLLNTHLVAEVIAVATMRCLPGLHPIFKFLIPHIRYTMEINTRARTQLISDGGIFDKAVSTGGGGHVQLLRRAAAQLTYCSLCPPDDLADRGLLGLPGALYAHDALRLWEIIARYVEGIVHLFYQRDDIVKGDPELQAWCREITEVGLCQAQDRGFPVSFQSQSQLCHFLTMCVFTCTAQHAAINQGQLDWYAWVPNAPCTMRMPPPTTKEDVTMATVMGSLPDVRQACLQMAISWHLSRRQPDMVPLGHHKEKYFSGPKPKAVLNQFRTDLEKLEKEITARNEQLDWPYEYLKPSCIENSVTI
Procedure, shortened: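 Purified human 12hLO at 150 nM in 25 mM Hepes, 0.01% Triton X-100, pH 7.0, preincubated 15 min at room temperature with compound. Reaction started with 40 uM arachidonic acid, 30 min at room temperature. Hydroperoxide measured by Fe-xylenol orange, 573/405 nm absorbance ratio.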
On the % scale 0 is the no-effect control and ±100 the full control effect; potency means the concentration at half of the fitted maximal effect.

Row | Structure (SMILES) | Potency | activity change, negative = inhibition
1 | Cc1[nH]nc2c1C(c1ccccc1Br)C1=C(COC1=O)N2 (stereo unspecified) | – | -14.3%
2 | Fc1ccc(/C=N/N=C/c2ccc(F)cc2F)c(F)c1 | – | 61.1%
3 | COc1ccc(Cl)cc1NC(=O)/C(C#N)=C/c1coc2ccc(Cl)cc2c1=O | – | -20.8%
4 | O=C(COC(=O)CNC(=O)c1cccc(Cl)c1)Nc1ncc(C(F)(F)F)cc1Cl | – | -24.8%
5 | O=C(Cc1ccc(F)cc1)N1CCC2(CC1)NC(=O)N(c1ccccc1)N2 | 5.01 µM (active) | –
6 | CC1=C(C(=O)OC(C)C)C(c2ccncc2)c2c(nc(SCc3ccccc3)[nH]c2=O)N1 (stereo unspecified) | – | 3.3%
7 | Cc1nc2sc(C(=O)OCC(=O)Nc3cccc(C(F)(F)F)c3)c(C)c2c(=O)[nH]1 | – | -13.1%
8 | CCOC(=O)C1(C(F)(F)F)N=C(c2ccc(OC)cc2)OC(N(C)C)=N1 (stereo unspecified) | – | 0.631%
9 | COc1ccccc1C(=O)OCc1ccc(F)cc1 | – | 1.27%
10 | C/C(=N\NC(=O)c1cc2c(s1)CCC(C)C2)c1cccnc1 (stereo unspecified) | 5.01 µM (active) | –
11 | CCOc1cc(-c2ccc(O)c(OC)c2)cc(=O)c2c(C)oc(C)c12 | 7.08 µM (active) | –
12 | CCC(=O)N1N=C(c2ccc(OC)cc2)CC1c1cn(-c2ccccc2)nc1-c1cccs1 (stereo unspecified) | – | -24.7%
13 | COCc1[nH][nH]c(=O)c1C=Nc1ccc(F)cc1F | 12.6 µM (active) | –
14 | CC(C)CNc1nc(-c2ccc3c(c2)CCCN3S(C)(=O)=O)cs1 | 14.1 µM (active) | –
15 | CCOc1c(Br)cc(/C=C/C(=O)c2ccc(OC)c(OC)c2)cc1OC | – | -4.63%
16 | C=CCNC(=O)O[C@@H]1CC[C@]2(C)C(CC[C@@H](O)[C@H]2CC(=O)N2CCC[C@H]2CO)[C@]1(C)CO (stereo partly specified) | – | 4.47%
17 | CN1CCN(C(=O)c2cccc(C(F)(F)F)c2)CC1 | – | -6.7%
18 | Cc1ccc(C(=O)NC(c2ccc3c(c2)OCCCO3)C(C)C)cn1 (stereo unspecified) | – | -5.47%
19 | CC(=O)OC1C2COC(O2)C(OC(C)=O)C1OC(C)=O (stereo unspecified) | – | -25.1%
20 | CCCn1nnc(NC(=O)c2cc3ccccc3cc2OC)n1 | – | -6.59%
21 | NCCC(=O)Nc1ccccn1 | – | -72.1%
